In PubChem BioAssay (Tox21):
A number with no mark means an inactive call. Records with an inconclusive call do not appear. A call without a number means that no potency is given here. Calls of active or inactive are those of the source. Unless noted, calls follow the shape of the dose curve; as a rule, active = well fitted curve in the direction sought with a large enough effect in the repeat runs; inconclusive = weak or mixed curves; inactive = no such curve, though single readings can be large; an effect the other way counts as inactive or inconclusive.

Experiments:
[1] = qHTS assay to identify small molecule agonists of the androgen receptor (AR) signaling pathway in the presence of an antagonist - cell viability counter screen (AID 1259379); also: nearly all actives have a fitted effect of over 25% in size; also: potency is read from the fitted curve at half-maximal effect
How it was run: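 Cytotoxicity counter-screen run in the same wells as the nilutamide-challenged (3.0 µM final) AR agonist assay in MDA-kb2 cells. Compounds tested at 15 concentrations for 16 h, 37 °C without CO2; CellTiter-Fluor fluorescence read.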

[2] = qHTS assay to identify small molecule agonists of the estrogen receptor beta (ER-beta) signaling pathway - cell viability counter screen (AID 1259380); also: nearly all actives have a fitted effect of over 30% in size; also: potency is read from the fitted curve at half-maximal effect
How it was run: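 Cell viability counter screen: CellTiter-Glo luminescence (30 min, room temperature) measured in the same wells as the beta-lactamase readout, after 16 hr compound exposure at 37C of ER-beta-bla HEK293T cells in 2% charcoal-stripped FBS medium.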

[3] = target: Estrogen receptor (Homo sapiens) (UniProt P03372); assay: qHTS assay to identify small molecule agonists of the estrogen receptor alpha (ER-alpha) signaling pathway in the presence of an antagonist (AID 1259383; calls by dose curve; also: top concentration of the series differs between compounds; nearly all actives have a fitted effect of over 15% in size)
Estrogen receptor (Homo sapiens), sequence (P03372 whole entry, looked up): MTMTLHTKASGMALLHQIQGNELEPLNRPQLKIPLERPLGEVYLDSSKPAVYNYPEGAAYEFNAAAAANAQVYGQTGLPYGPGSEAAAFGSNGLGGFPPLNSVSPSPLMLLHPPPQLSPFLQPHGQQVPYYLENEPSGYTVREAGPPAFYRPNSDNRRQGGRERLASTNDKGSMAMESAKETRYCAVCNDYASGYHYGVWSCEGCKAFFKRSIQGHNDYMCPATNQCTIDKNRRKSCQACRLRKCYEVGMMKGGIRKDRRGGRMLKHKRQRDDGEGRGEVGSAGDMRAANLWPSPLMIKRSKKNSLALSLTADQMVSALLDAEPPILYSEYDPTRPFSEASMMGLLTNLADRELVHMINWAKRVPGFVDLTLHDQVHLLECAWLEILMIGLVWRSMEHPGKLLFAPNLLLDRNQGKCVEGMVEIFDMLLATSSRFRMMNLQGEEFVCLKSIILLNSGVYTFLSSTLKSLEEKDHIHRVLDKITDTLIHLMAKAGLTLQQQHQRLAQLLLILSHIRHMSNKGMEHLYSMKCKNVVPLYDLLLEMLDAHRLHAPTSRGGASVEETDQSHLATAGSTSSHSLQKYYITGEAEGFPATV
How it was run: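 Agonist-mode confirmation run in the presence of 10.0nM (final) ICI-182,780 antagonist. The reporter was ERE-driven luciferase in VM7Luc4E2 cells, grown in charcoal-stripped serum. Cells were exposed to 15-concentration compound series for 22hr, then ONE-Glo luminescence was read.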

[4] = qHTS assay to identify small molecule agonists of the estrogen receptor alpha (ER-alpha) signaling pathway in the presence of an antagonist - cell viability counter screen (AID 1259386); also: nearly all actives have a fitted effect of over 30% in size; also: potency is read from the fitted curve at half-maximal effect
How it was run: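 Compounds tested at 15 concentrations for 22 h at 37C alongside 10.0nM (final) ICI-182,780 antagonist, in VM7Luc4E2 cells grown in phenol red-free, charcoal-stripped medium. Viability read by CellTiter-Fluor fluorescence after 1 h reagent incubation.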

[5] = target: Progesterone receptor (Homo sapiens) (UniProt P06401); assay: qHTS assay to identify small molecule agonists of the progesterone receptor (PR) signaling pathway (AID 1346784; calls by dose curve; also: nearly all actives have a fitted effect of over 30% in size)
Progesterone receptor (Homo sapiens), sequence (P06401 whole entry, looked up): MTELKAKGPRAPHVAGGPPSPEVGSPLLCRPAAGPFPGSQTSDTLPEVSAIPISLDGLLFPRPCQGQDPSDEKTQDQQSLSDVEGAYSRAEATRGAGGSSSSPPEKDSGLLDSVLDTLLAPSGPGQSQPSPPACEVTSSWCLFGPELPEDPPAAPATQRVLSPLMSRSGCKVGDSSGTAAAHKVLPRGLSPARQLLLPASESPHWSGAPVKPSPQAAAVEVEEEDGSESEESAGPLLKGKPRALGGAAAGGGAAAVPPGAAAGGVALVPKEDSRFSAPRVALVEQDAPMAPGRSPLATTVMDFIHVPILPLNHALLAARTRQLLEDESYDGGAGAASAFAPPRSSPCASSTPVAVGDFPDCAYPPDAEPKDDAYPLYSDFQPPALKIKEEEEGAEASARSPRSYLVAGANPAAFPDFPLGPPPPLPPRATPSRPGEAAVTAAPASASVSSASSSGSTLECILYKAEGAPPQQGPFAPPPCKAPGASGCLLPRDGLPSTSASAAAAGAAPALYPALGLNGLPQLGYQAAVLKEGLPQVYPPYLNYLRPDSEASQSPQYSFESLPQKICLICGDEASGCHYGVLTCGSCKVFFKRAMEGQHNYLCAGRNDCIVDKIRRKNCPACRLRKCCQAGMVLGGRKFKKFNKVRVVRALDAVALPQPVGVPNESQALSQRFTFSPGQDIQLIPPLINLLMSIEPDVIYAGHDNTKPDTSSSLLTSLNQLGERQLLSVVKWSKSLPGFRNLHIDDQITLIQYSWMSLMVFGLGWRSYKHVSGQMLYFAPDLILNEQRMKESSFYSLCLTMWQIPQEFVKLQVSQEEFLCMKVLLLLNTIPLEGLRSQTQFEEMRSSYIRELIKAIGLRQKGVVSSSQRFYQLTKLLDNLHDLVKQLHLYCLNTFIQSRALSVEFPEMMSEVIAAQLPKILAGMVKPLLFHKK
How it was run: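 Cells (PR-UAS-bla HEK 293T, GripTite) were plated in assay medium containing 2% charcoal-stripped FBS and incubated 6 hr. Test compounds in DMSO were added for 16 hr at 37C. FRET substrate was then loaded for 2 hr at room temperature before fluorescence reading.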

[6] = target: Progesterone receptor (Homo sapiens) (UniProt P06401); assay: qHTS assay to identify small molecule antagonists of the progesterone receptor (PR) signaling pathway (AID 1346795; active = well fitted inhibition curve with a large enough effect in the signal ratio in the repeat runs, not every such curve was filed as active; the % refers to the signal ratio)
How it was run: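 Antagonist mode: compounds tested against 1 nM (final) promegestone stimulation in HEK293T cells expressing PR-UAS-bla reporter, 16 hr at 37C, 5% CO2; beta-lactamase activity detected via B/G FRET substrate after 2 hr at room temperature.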

[7] = qHTS assay to identify small molecule antagonists of the progesterone receptor (PR) signaling pathway - cell viability counter screen (AID 1346798); also: series mostly up to about 92 µM; nearly all actives have a fitted effect of over 50% in size
How it was run: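 Counter screen for cytotoxicity: viability of PR-UAS-bla HEK293T cells was measured with CellTiter-Glo luminescence following 16 hr compound exposure in the presence of R5020.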

[8] = qHTS assay to identify small molecule agonists of the progesterone receptor (PR) signaling pathway - cell viability counter screen (AID 1346799; calls by dose curve; also: nearly all actives have a fitted effect of over 45% in size; also: potency is read from the fitted curve at half-maximal effect)
How it was run: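 Cells (PR-UAS-bla HEK293T) are plated at 3,000/well in 2% charcoal-stripped FBS medium, rested 6 hr, dosed and incubated 16 hr at 37C. CellTiter-Glo is then added and luminescence measured after 30 min at room temperature.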

[9] = qHTS assay to identify small molecule antagonists of the TGF-beta/Smad signaling pathway - cell viability counter screen (AID 1346824); also: nearly all actives have a fitted effect of over 50% in size
How it was run: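 SBE-bla HEK 293T cells, incubated overnight, then compound plus 0.25 ng/mL TGF-beta1 (stock added) for 5 hr at 37 C. Viability was read in the same wells by CellTiter-Glo luminescence after 30 min at room temperature.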

[10] = qHTS assay to identify small molecule agonists of the TGF-beta/Smad signaling pathway - cell viability counter screen (AID 1346829); also: top concentration of the series differs between compounds; nearly all actives have a fitted effect of over 45% in size
How it was run: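 Same-well cytotoxicity: CellTiter-Glo added after the 2 hr room-temperature beta-lactamase substrate step, luminescence measured 30 min later; cells had 5 hr of compound at 37 C.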

[11] = qHTS assay to identify small molecule agonists of the TGF-beta/Smad signaling pathway (AID 1346859; active = well fitted activation curve with a large enough effect in the signal ratio in the repeat runs, not every such curve was filed as active; the % refers to the signal ratio; also: series mostly up to about 77 µM)
How it was run: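 Reporter line: HEK 293T with stably integrated SBE-controlled beta-lactamase. Compound exposure lasts 5 hr at 37 C and 5% CO2; substrate loading follows for 2 hr at room temperature, with emission read at 460 and 530 nm.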

[12] = target: Thyrotropin-releasing hormone receptor (Homo sapiens) (UniProt P34981); assay: qHTS assay to identify small molecule antagonists of the thyrotropin-releasing hormone receptor (TRHR) signaling pathway (AID 1346877; active = well fitted inhibition curve with a large enough effect in the repeat runs, not every such curve was filed as active; also: series mostly up to about 51 µM)
Thyrotropin-releasing hormone receptor (Homo sapiens), sequence (P34981 whole entry, looked up): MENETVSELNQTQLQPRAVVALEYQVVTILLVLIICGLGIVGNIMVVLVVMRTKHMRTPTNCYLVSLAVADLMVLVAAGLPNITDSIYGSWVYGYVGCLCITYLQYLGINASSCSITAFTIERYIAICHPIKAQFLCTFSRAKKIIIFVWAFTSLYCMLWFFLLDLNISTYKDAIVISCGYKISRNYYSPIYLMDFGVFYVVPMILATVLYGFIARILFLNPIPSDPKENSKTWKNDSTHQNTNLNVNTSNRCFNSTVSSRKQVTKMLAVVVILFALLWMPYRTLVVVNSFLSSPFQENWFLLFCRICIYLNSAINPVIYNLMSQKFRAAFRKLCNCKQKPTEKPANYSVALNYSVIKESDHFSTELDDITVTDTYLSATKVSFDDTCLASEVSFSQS
How it was run: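 Antagonist mode: after a 5 min room-temperature compound exposure, cells were stimulated with 1 nM (final) TRH. Dye-loaded TRHR-HEK293 cells were used, and calcium-dependent fluorescence was followed for 3 min, with 15-point titrations run in triplicate.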

[13] = target: Thyrotropin-releasing hormone receptor (Homo sapiens) (UniProt P34981); assay: qHTS assay to identify small molecule agonists of the thyrotropin-releasing hormone receptor (TRHR) signaling pathway (AID 1346891; calls by dose curve;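 also: HEK293 cells expressing TRHR with calcium dye readout; series mostly up to about 58 µM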)
How it was run: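 Cells: TRHR-Hek293, seeded and incubated 18 h. Dye loading: 2 h at 37 °C. Compound added from DMSO stock by pin tool. Read-out: kinetic calcium fluorescence over 3 min.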

[14] = Human pregnane X receptor (PXR) small molecule agonists, qHTS cell viability counter screen (AID 1346977); also: nearly all actives have a fitted effect of over 50% in size; also: potency is read from the fitted curve at half-maximal effect
How it was run: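 Cytotoxicity counter screen run in the same wells as the PXR luciferase assay, using PXR-Luc HepG2 cells in charcoal-stripped serum medium. Viability: CellTiter-Fluor fluorescence after 24hr compound treatment.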

[15] = qHTS assay to identify small molecule agonists or antagonists of the thyroid stimulating hormone receptor (TSHR) signaling pathway - wild type cell line counter screen (AID 1259384; calls by dose curve)
How it was run: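 Wild-type Hek293 cells, 800/well, 18 h at 37C, then compound with Ro20-1724 for 30 min RT. cAMP by HTRF (cAMP-d2/anti-cAMP cryptate), 1 h RT, fluorescence read. 15 concentrations, triplicates.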

[16] = qHTS assay to identify small molecule antagonists of the estrogen receptor beta (ER-beta) signaling pathway - cell viability counter screen (AID 1259382);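 also: HEK293T cells carrying ER-beta-UAS-bla reporter stimulated with estradiol; series mostly up to about 92 µM; nearly all actives have a fitted effect of over 55% in size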
How it was run: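 Cytotoxicity was measured in the same wells by CellTiter-Glo luminescence after 30 min at room temperature. Cells were ER-beta-bla HEK293T in charcoal-stripped serum, given compound together with 1 nM E2 and incubated 16 h at 37C.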

[17] = target: Thyrotropin receptor (Homo sapiens) (UniProt P16473); assay: qHTS assay to identify small molecule antagonists of the thyroid stimulating hormone receptor (TSHR) signaling pathway (AID 1259385; calls by dose curve; also: nearly all actives have a fitted effect of over 20% in size)
Thyrotropin receptor (Homo sapiens), sequence (P16473 whole entry, looked up): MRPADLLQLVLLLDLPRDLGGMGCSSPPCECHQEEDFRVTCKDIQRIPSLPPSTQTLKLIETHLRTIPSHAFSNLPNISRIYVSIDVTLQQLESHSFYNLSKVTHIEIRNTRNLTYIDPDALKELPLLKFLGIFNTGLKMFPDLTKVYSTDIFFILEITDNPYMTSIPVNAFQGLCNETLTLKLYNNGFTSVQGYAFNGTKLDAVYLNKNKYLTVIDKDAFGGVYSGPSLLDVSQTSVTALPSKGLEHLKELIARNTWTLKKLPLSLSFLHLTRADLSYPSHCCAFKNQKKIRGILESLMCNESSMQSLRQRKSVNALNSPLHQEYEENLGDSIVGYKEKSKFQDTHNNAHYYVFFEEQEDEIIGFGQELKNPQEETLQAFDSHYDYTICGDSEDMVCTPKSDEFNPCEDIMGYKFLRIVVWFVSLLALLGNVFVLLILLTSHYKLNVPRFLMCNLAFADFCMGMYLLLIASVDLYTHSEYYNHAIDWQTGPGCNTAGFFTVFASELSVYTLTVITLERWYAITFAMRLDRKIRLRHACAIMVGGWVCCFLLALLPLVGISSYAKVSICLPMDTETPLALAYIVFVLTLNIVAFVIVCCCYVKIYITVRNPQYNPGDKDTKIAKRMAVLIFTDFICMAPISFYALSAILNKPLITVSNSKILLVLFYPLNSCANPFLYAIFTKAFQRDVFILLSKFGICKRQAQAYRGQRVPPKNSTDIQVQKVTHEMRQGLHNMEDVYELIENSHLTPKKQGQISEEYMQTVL
How it was run: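 TSHR-HEK293 cells (800/well) plated 18 h, then compounds with Ro20-1724 and TSH at 1.5 ng/mL final, 30 min at room temperature. cAMP quantified by HTRF (cAMP-d2/anti-cAMP-cryptate, 1 h); 15 concentrations in triplicate.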

Compound	Potency [1]	Potency [2]	Potency [3]	Potency [4]	outcome [5]	Potency [6]	Potency [7]	Potency [8]	Potency [9]	Potency [10]	Potency [11]	Potency [12]	Potency [13]	Potency [14]	outcome [15]	Potency [16]	Potency [17]
CCCCCCCCCCc1ccccc1	inactive	inactive	inactive	inactive	inactive	inactive	inactive	inactive	inactive	inactive	inactive	inactive	inactive	inactive	–	–	–
CCCCCCCCCCCC(=O)N(CC)CC	inactive	inactive	–	inactive	inactive	–	–	inactive	inactive	–	inactive	inactive	inactive	inactive	inactive	–	–
CCOC(=O)CN	inactive	inactive	–	inactive	inactive	inactive	inactive	inactive	inactive	inactive	inactive	–	–	inactive	inactive	inactive	inactive
Clc1nc2ccccc2s1	inactive	inactive	inactive	inactive	inactive	–	inactive	inactive	inactive	inactive	inactive	inactive	inactive	inactive	inactive	inactive	–
NCCCC(O)(P(=O)(O)O)P(=O)(O)O	inactive	inactive	–	inactive	inactive	inactive	inactive	inactive	inactive	–	inactive	inactive	inactive	inactive	inactive	inactive	inactive
CCNc1nc(NC(C)CC)nc(OC)n1 (stereo unspecified)	inactive	inactive	–	inactive	inactive	–	inactive	inactive	inactive	inactive	inactive	inactive	inactive	inactive	inactive	inactive	inactive
CN1[C@@H]2CC[C@H]1CC(OC(=O)C(CO)c1ccccc1)C2 (stereo partly specified)	inactive	68.5 µM (active)	–	inactive	inactive	inactive	inactive	61.1 µM (active)	inactive	–	inactive	–	–	inactive	–	inactive	–
CC(=O)OC(OC(C)=O)c1ccc([N+](=O)[O-])o1	62.2 µM (active)	62.2 µM (active)	–	49.4 µM (active)	–	–	–	–	–	–	–	–	–	49.4 µM (active)	inactive	–	–
CC(=O)Nc1ccc(O)cc1	inactive	inactive	–	inactive	–	–	–	–	–	inactive	–	inactive	inactive	inactive	–	inactive	–
SCCCCCCCCS	inactive	inactive	–	–	inactive	inactive	inactive	–	inactive	inactive	inactive	inactive	inactive	–	inactive	inactive	inactive
